Several values for one entry are separate records, joined by “and”; a condition that tells them apart may be missing. Identical values can stand only once. The panel holds about 83,000 compounds, 20% with a hit somewhere; the sample as a whole holds those more often.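 Single-dose data. Exposure time 48 hours. Values below 10 considered active.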 Unmarked numbers belong to inactive results. Activity calls are given as the source filed them.
tested on: HL-60(TB) leukemia; experiment: NCI-60 one-dose screen, 48 h (100 = growth as untreated, 0 = no growth, -100 = all killed); details: 10 µM unless noted

| Structure (SMILES) | growth |
| --- | --- |
| COc1ccc2c(c1)C(=O)c1c-2c(OCCN2CCCCC2)nc2ccc(OC)cc12 | 17.1% |
| NC(Cc1c[nH]c2ccccc12)C(=O)O (configuration not stated) | 108% and 109% |
| COc1ccc(S(=O)(=O)N2CCOCC2)cc1NC(=O)c1[nH]c(C)c2c1CCCCC2=O | 99.6% and 15% |
| COc1ccc2cc3[n+](cc2c1OC)CCc1cc2c(cc1-3)OCO2 | 75.4% and 70.1% |
| CC(=O)Nc1ccc2cc3ccc(NC(C)=O)cc3nc2c1 | 131% and 96.4% |
| O=C(CC(SCc1ccccc1)c1ccccc1)c1ccccc1 (configuration not stated) | 66.7% |
| COc1ccc2c(c1)[nH]c(=O)c1c3cc(OC)c(OC)cc3cn21 | -18.9% (active) |
| Nc1c(C(=O)c2ccc(Br)cc2)sc2nc3c(cc12)CCCC3 | 94.7% |
| COc1cc(NC(=O)CCl)ccc(=O)c1 | 77.1% |
| CCOC(=O)c1cnc2ccccc2c1Cl | 122% |
| O=C(Nc1ccccc1)Oc1c(Cl)c(Cl)c(Cl)c(Cl)c1Cl | 86.8% and 92.2% |
| C=CCc1nc2ccccc2s1 | 105% |
| COc1ccccc1C(=O)/C=C/c1cc2cccc(OC)c2[nH]c1=O | -10.5% (active) |
| Cc1ccc2[nH]c3ccccc3c2c1 | 99.7% |
| O=C(OCc1ccc2c(Cl)cc(Cl)c(O)c2n1)n1cncn1 | 17.7% |
| CCCCNc1ccc(C#N)c(OCCN(CC)CC)c1 | 88.8% |
| O=C(NC1CCN(Cc2ccccc2)CC1)c1cc2nc(-c3ccc(Cl)s3)cc(C(F)(F)F)n2n1 | 58.6% |
| O=S(=O)(NCCNc1nccc(-c2c(-c3cccc(F)c3)nc3occn23)n1)c1cccc2ccccc12 | 51.9% |
| C=C(C)[C@@H]1CC[C@]2(C(=O)N3CCN(C)CC3)CC[C@]3(C)[C@H](CC[C@@H]4[C@@]5(C)CC(=C/c6ccncc6)/C(=N/O)C(C)(C)[C@@H]5CC[C@]43C)[C@@H]12 | 40.4% |
| Nc1ncnc2c1c(-c1cccc(Cl)c1)nn2CC(=O)N1CCOCC1 | 101% |
| COC(=O)c1nc(N)nc(C(=O)OC)c1C(=O)c1ccc(OC)cc1 | 115% and 65.7% |
| Nc1ncnc2c1c(-c1ccc(Oc3ccccc3)cc1)nn2C[C@H]1SSC[C@@H]1O | -22.5% (active) |
| O=C(Nc1cccc(Cl)c1)Nc1cc(C(F)(F)F)ccc1Cl | -6.22% (active) |
| N#Cc1cc(-c2nc3ccccc3s2)c(=O)n(NS(=O)(=O)c2ccc(Cl)cc2)c1N | 103% |
| CCOC(=O)C1OC2(CCCC2)OC1C(=O)OCC (configuration not stated) | 87.4% |
| CCn1ccnc1C(=O)/C=C/c1ccc(CC(=O)Nc2ccc(F)cc2)cc1 | 27.9% |
| N=C1C(c2nc(-c3ccc(Br)cc3)cs2)=C(O)CN1CC1CCCO1 (configuration not stated) | 98.3% |

From PubChem BioAssay (NCI)
